# Rtt109 HAT inh: C. albicans Rtt109 histone acetyltransferase inhibition. purified Rtt109/Vps75, ThioGlo CoA-SH fluorescence, 4 h. inhibition, % at 34.9 µM. 330,000 tested, 0.16% active. AID 540336;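 active means inhibition of at least 50% in every replicate; inconclusive means best replicate reaches 50% inhibition but some replicates fall short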
# ABHD5 PLIN5 PPI: blocks binding of human ABHD5 to perilipin-5; AID 602281; inhibition, % at 4 µM; Q00G26+Q8WTS1; Split G. princeps luciferase complementation, luminescence, 4 h; 360,000 tested, 0.78% active;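 active means inhibition above the mean inhibition across every tested compound plus 3 SD, cut at about 22% in these data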;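 further: 0% = DMSO only wells and the 100% control is not disclosed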
# Target sequence (Q00G26 whole entry, looked up): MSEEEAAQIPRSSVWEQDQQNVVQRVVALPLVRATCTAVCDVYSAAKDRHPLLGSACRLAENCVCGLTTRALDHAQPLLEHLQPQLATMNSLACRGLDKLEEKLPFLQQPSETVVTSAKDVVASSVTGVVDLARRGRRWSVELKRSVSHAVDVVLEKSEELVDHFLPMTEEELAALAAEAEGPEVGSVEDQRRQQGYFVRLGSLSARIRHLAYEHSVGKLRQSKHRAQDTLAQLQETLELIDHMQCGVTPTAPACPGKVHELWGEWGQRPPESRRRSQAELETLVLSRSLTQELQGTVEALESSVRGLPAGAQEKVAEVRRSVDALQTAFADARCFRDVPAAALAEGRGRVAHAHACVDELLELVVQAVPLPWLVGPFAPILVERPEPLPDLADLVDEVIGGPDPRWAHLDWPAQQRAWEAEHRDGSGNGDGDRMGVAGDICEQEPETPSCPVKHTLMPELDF
# Target sequence (Q8WTS1 whole entry, looked up): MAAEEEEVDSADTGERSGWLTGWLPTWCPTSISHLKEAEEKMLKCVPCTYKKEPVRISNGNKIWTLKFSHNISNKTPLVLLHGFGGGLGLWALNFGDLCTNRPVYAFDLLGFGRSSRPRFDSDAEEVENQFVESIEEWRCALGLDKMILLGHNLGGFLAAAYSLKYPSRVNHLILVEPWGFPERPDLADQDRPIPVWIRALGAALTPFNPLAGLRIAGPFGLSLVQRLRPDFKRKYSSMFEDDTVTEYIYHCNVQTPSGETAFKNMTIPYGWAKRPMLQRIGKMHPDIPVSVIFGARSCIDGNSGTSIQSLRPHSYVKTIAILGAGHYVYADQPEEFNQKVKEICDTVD
# Cardio protect: protects H9c2 cardiomyocytes from peroxide injury. H2O2 injury protection, ATPLite, 2 h. protection from H2O2 cell death, % at 20 µM. 360,000 tested, 0.63% active. AID 588492;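 active means compounds giving at least 50% protection of heart cells from peroxide-induced death in the single-dose screen, raw or plate-pattern-corrected value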;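 further: 0% = DMSO wells with peroxide and 100% = DMSO wells without peroxide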
# Myeloid diff MLP: myeloid differentiation induction | 360,000 tested, 1% active | ER-HoxA9 myeloid progenitors, lysozyme-GFP differentiation, flow cytometry | calls only at 10 µM | AID 624256;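 active means normalized GFP-positive differentiation at or above the plate's own cutoff, the solvent-only control mean plus 3 SD; inconclusive means no clear call, values can overlap the other calls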;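 further: cells exposed to compound for four days before flow analysis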
# DAGLB inhibitor: blocks human DAGLB lipase activity. Q8NCG7. HEK293T DAGLB membrane lysate, EnzChek fluorogenic substrate. inhibition, % at 5.17 µM. 340,000 tested, 0.059% active; in the data active means inhibition above about 34%;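 further: 0% = enzyme with vehicle and 100% = wells lacking enzyme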
# sPLA2-III inh: Blocks human group III sPLA2 activity. Q9NZ20. QFRET BODIPY PC-A2 liposome hydrolysis, fluorescence. inhibition, % at 12.2 µM. 370,000 tested, 0.56% active. AID 743126;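 active means inhibition above mean plus 3 SD of compounds lying within the high and low control bounds, cut at about 19% in these data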;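 further: 0% = median of test compound wells and 100% = no enzyme DMSO wells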
# * = called active by the depositor; i = inactive; ? = inconclusive; . = no result given; + = active, no number. Only some compounds are listed: those with a hit (about 2.9% of all), similar ones and a draw of the others.
SMILES,Rtt109 HAT inh,ABHD5 PLIN5 PPI,Cardio protect,Myeloid diff MLP,DAGLB inhibitor,sPLA2-III inh
COc1ccccc1C(CNc1nc(C(F)(F)F)nc2ccccc12)N(C)C (centres undefined),-4,8,-6,i,0,17
CC1CCN(C(=O)COC(=O)c2n[nH]c(=O)c3ccccc23)CC1,2,-2,62*,i,-1,-4
CCc1ccc(OCC(=O)N/N=C(\C)c2ccc(O)cc2O)cc1,-2,-10,32,+,3,-3
COC(=O)N(C)C[C@@H]1OCc2cnnn2CCCC(=O)N([C@H](C)CO)C[C@H]1C,.,-4,0,i,-1,9
Cc1c(C2Nc3ccccc3C(=O)N2O)cnn1C (centres undefined),-8,-3,52*,i,0,1
COc1cccc(C(=O)NC(=S)Nc2ccccc2N2CCCC2)c1,3,-17,1,i,-8,9
CC(C)OC(=O)CSc1nnc(CNc2ccc(Cl)cc2)n1Cc1ccccc1,9,-1,-29,i,-5,-12
CCOC(=O)C1(C)CCCN(C(=O)c2ccc3snnc3c2)C1 (centres undefined),.,-1,8,i,.,0
CC(C)(C)c1ccc(/C=C(\c2nc3ccccc3[nH]2)S(=O)(=O)c2ccccc2)cc1,17,43*,-12,i,-2,.
COc1ccc(/C(C)=N/NC(=O)c2cc(-c3cccnc3)nc3ccccc23)cc1,.,0,-1,i,-1,-2
Cc1cccc(N=Cc2ccccc2O)c1C,.,0,8,i,-7,-4
CC(C)(C)c1ccc(-c2csc(N3CCC(C(N)=O)CC3)n2)cc1,.,.,.,.,.,10
COc1ccc(C(C(=O)NC(C)(C)C)N(CCC(C)C)C(=O)CCC(=O)Nc2cc(C)on2)cc1 (centres undefined),17,4,1,+,-3,-4
Cn1ccsc1=NC(=O)c1ccc([N+](=O)[O-])o1,0,-7,2,+,-2,6
CCN1C[C@@H]2[C@@H]3C(=O)N(Cc4ccccc4)C(=O)[C@@H]3[C@](Cc3ccccc3)(C1=O)N2C(=O)c1ccc(C(F)(F)F)cc1,0,-2,-1,+,2,6
CN1CCN(c2ccc(-c3ccc4ccccc4n3)cc2)CC1,3,11,-37,+,2,-15
CCO[C@@H]1OC(C(=O)N2CCN(Cc3ccc4c(c3)OCO4)CC2)=C[C@H](C)[C@H]1CCCO,1,-2,0,i,0,2
O=C(CN1c2ccccc2Sc2ccccc21)NNC(=S)Nc1ccc(Cl)cc1Cl,-45,-6,-20,i,15,17
Cc1cccc(N(C)C(=O)c2cc(S(=O)(=O)N3CCc4ccccc43)cn2C)c1,3,4,-5,+,0,-1
Cc1ccc(C)c(/C=N/NC(=S)NC(C)C)c1,5,-7,-8,i,-2,-1
Oc1ccc(Nc2nc3ccccc3nc2Nc2ccc(O)cc2)cc1,29,57*,-3,?,1,.
O=C(c1ccco1)N(CCC(c1ccccc1)c1ccco1)Cc1ccc(F)cc1 (centres undefined),3,9,-18,+,-6,.
CN1CCc2cccc3c2[C@@H]1Cc1ccc(O)c(O)c1-3,60*,-6,32,i,2,.
COc1ccc(CNC(=O)C2CCCN(S(=O)(=O)c3ccc(Br)s3)C2)cc1 (centres undefined),0,-8,-4,i,-3,-8
CCC(C)c1ccc(O)c(NC(=O)c2ncn[nH]2)c1 (centres undefined),-2,-1,6,i,5,-69
SMILES,Rtt109 HAT inh,ABHD5 PLIN5 PPI,Cardio protect,Myeloid diff MLP,DAGLB inhibitor,sPLA2-III inh
C=CCn1c(O)c(N=NC(=S)Nc2ccc(OC)cc2)c2ccccc21,14,-5,56*,i,13,-1
NC(N)=N/N=C/c1ccc(OCc2ccccc2)c(OCc2ccccc2)c1,79*,-41,-22,i,3,-10
CCOC(=O)CSc1ccc(C(=O)NCCCN2CCOCC2)cc1[N+](=O)[O-],-8,-5,11,i,-3,10
CN(C)C(=O)C(CCN1CCC(O)(c2ccc(Cl)cc2)CC1)(c1ccccc1)c1ccccc1,7,-1,-7,+,1,-19
Cc1cccc(NC(=O)NN2CCN(C)CC2)c1C,-7,-3,2,i,2,9
CC(C)C(NS(=O)(=O)c1cccc(C(F)(F)F)c1)C(=O)N1CCc2ccccc2C1 (centres undefined),7,2,0,i,-2,-1
CCCCN(C)S(=O)(=O)c1cc2c3c(c1)CCC(=O)N3CCC2,-1,-10,4,i,2,-7
c1ccc(CNc2ncnc3c2cnn3Cc2ccccc2)cc1,.,7,16,+,0,-10
CCN(CC)CC(=O)Nc1c(C)cc(C)cc1C,.,.,-5,.,.,.
O=C(COC(=O)C1CCCCC1)NCCc1ccccc1,46,2,-1,i,-4,-3
O=c1c(O)c(-c2ccc(O)c(O)c2)oc2cc(O)cc(O)c12,1,0,95*,i,6,1
O=C(CN1CCCC1)N/N=C/c1c(O)ccc2ccccc12,1,-5,49,i,0,-41
CSc1nnc(C)c(/C=C/NOCc2cccc(F)c2)n1,-10,-6,-3,i,-2,-3
Cc1nn(Cc2cccc(C(=O)Nc3ccn(Cc4c(F)c(F)cc(F)c4F)n3)c2)c(C)c1[N+](=O)[O-],0,-3,9,i,-3,-12
COc1cc(C(=O)Nc2ccc(NC(=O)C3CCCCC3)nc2)cc(OC)c1OC,-10,-3,4,i,-2,-3
CNc1cc(-c2ccc(O)cc2C)ncn1,.,7,2,i,.,-1
CC(=O)NCCNc1nc2c(-c3cccc(C)c3)nnn2c2ccccc12,-4,0,6,?,0,1
CC(=O)CCc1ccc(Oc2nc(-c3cccnc3)nc3ccccc23)cc1,9,9,55*,i,-7,-13
COc1ccc(S(=O)(=O)N(C)C[C@H]2Oc3ccc(NC(=O)Cn4cnnn4)cc3C(=O)N([C@H](C)CO)C[C@@H]2C)cc1,0,8,2,i,-1,-10

# Screens from PubChem BioAssay.
